Rows were chosen to be rich in hits. Some 3.9% of all compounds tested hit in one or more screens of this group.
Mot1-301 SUMO = SUMOylation pathway inhibition by Mot1-301 growth rescue | S. cerevisiae Mot1-301 growth rescue, ATP luminescence, 38.5C; percent above DMSO median, 100 means doubled | growth rescue, % at 18.8 µM | 1% of 320,000 active;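 active = every valid replicate shows activation above 250% relative to neutral control wells; inactive = the rest, any valid replicate at or below 250%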;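 also: OY570 slx delta 5 strain wells were the positive control but not used for scaling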
CASP6 VEID inh = caspase-6 (human) enzyme inhibition; P55212; purified caspase-6, Z-VEID-R110 cleavage fluorescence; AID 686996; 0.53% of 350,000 active; inhibition, % at 12.5 µM;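 active = mean inhibition across replicates at least about 35%, with every replicate also reaching that limit, limit read from the data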;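 also: 0% = median of neutral control wells and 100% = no fluorescence left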
Target sequence (P55212 24-179 limits assumed): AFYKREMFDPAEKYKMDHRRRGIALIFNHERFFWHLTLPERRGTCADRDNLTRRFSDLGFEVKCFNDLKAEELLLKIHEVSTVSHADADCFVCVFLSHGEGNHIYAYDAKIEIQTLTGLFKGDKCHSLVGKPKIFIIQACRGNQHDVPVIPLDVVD
Target sequence (P55212 194-293 limits assumed): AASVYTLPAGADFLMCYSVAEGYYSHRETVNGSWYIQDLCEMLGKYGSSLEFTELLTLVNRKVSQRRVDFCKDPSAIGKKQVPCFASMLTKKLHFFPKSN
CDK5 inh = blocks human CDK5/p35 kinase activity | Q00535+Q15078 | Recombinant CDK5/p35, ADP-Glo luminescence, 60 min | inhibition, % at 10 µM | 0.01% of 330,000 active | AID 488839;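 active = highest replicate inhibition of at least 50% and at least 75% of replicates reaching 50%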;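 also: plate controls were DMSO neutral control for no effect and GW8510 at 10 µM for full effect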
ALR inh = inhibitors of human sulfhydryl oxidase ALR; P55789; purified ALR, DTT oxidation, H2O2 HRP-luminol luminescence; inhibition, % (concentration not given with the values); 3.8% of 290,000 active; AID 485317;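 active = mean replicate inhibition above about 79%, with every replicate also reaching it, limit read from the data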
Target sequence (P55789 whole entry, looked up): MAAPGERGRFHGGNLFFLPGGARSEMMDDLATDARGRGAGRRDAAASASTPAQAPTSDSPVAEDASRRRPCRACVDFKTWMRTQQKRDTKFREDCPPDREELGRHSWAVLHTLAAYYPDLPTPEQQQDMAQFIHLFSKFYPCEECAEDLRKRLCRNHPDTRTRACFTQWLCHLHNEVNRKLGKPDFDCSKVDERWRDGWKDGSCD
N-glyco inh = blocks N-linked glycosylation in D54 reporter cells; D54 ERlucT glycosylation luciferase reporter, 24 h; percent of 100 nM tunicamycin response; reporter increase, % at 12.5 µM; 0.23% of 360,000 active;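 active = mean luciferase reporter signal, scaled so untreated is 0 and the glycosylation-blocking control 100, at or above a set limit in every replicate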;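 also: luciferase carries N-glycosylation sites so blocking glycosylation raises the light; 0% = median of neutral control wells and 100% = median of 100 nM tunicamycin wells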
NSD2 HMT inh = blocks human histone methyltransferase NSD2. O96028. NSD2 peptide methylation, AlphaScreen, 120 min. inhibition, % at 12.5 µM. 0.54% of 310,000 active; in the data active = inhibition above about 50%
* marks the source's active call; other numbers are inactive results; x = not tested or not shown.

SMILES | Mot1-301 SUMO | CASP6 VEID inh | CDK5 inh | ALR inh | N-glyco inh | NSD2 HMT inh
Cc1cccc(N2CCN(C(=O)CCn3c(=O)[nH]c4ccsc4c3=O)CC2C)c1 (stereo unspecified) | 20 | 2 | -5 | 99* | -1 | 4
COc1ccc(C(=O)N2CCCC(Nc3ccc(F)c(F)c3)C2)c(OC)n1 (stereo unspecified) | -25 | 1 | 1 | 20 | x | 0
CCNC(=O)Nc1ccc2c(c1)C(=O)N(C)[C@H]1CC[C@H](CC(=O)N[C@H](C)c3ccccc3)O[C@H]1CO2 | x | 2 | x | x | x | x
COCCn1c(SCC(=O)OCc2ccccc2)nc2c1c(=O)[nH]c(=O)n2C | -22 | 0 | 0 | 98* | 4 | x
COc1cc(/C=N\NC(=O)c2ccc(Cn3cc(Br)c([N+](=O)[O-])n3)o2)cc(OC)c1O | -3 | x | -1 | 100* | 3 | 4
CCn1c(=S)[nH]c2sc3c(c2c1=O)CCCC3 | -6 | 31 | 0 | -14 | -3 | 2
CS(=O)(=O)c1nc(-c2cccs2)cc(C(F)(F)F)n1 | 136 | x | x | 99* | x | x
CCc1sc(C(=O)Nc2ccc(NC(C)=O)cc2)cc1C | 6 | 1 | 0 | 1 | -2 | 1
COc1cc(/C=N/N2C(=O)C3C4C=CC(CC4)C3C2=O)ccc1O (stereo unspecified) | 2 | x | -1 | 90* | 1 | 0
COc1ccc2[nH]c(C(=O)O)c(NS(=O)(=O)c3ccc(C)c(C)c3)c2c1 | 6 | 2 | -3 | 97* | 2 | 5
Cc1ccc(-c2nc(CS(=O)CC(=O)NC3CC3)c(C)o2)cc1 (stereo unspecified) | 24 | 4 | 3 | 99* | 5 | -7
C[C@@H]1CN([C@H](C)CO)C(=O)c2cc(C#CCN(C)C)cnc2O[C@H]1CN(C)C(=O)Cc1cccnc1 | x | -1 | x | x | x | x
O=C(O)CCC(=O)Nc1cccc(-c2nnc(-c3ccccc3)o2)c1 | 112 | 0 | -1 | 4 | 0 | -4
Cc1ccc(-c2csc(NC(=O)CSc3nc4ccccc4c(=O)n3CCCN(C)C)n2)cc1 | 65 | 4 | -2 | 99* | -9 | 3
COc1ccc(Cl)cc1C(=O)NCCN(C)C | -4 | x | 1 | -4 | -2 | 0
C[C@@H]1CN([C@@H](C)CO)C(=O)c2cc(C#Cc3ccccc3F)cnc2O[C@H]1CN(C)C(=O)Cc1ccccc1 | x | 1 | x | x | x | x
C[C@@H]1CN([C@H](C)CO)C(=O)c2cc(NC(=O)Nc3ccccc3)ccc2O[C@H]1CN(C)S(C)(=O)=O | x | 7 | x | x | x | x
Clc1ccc(NCc2cccnc2)cc1 | 20 | -17 | -1 | 99* | 1 | -1
CCC(C)/C(C)=N/NC(=O)c1cn(-c2ccccc2)nc1-c1ccccc1 (stereo unspecified) | 99 | x | -1 | -2 | 1 | 3
O=C(NC1CCCC1)c1ccc(COCC(F)(F)C(F)F)o1 | -19 | 2 | 0 | 98* | 0 | -4
O=C(O)c1ccc(N2C(=O)CC(N3C(=O)/C(=C/c4ccc(Cl)cc4)SC3=S)C2=O)cc1 (stereo unspecified) | -4 | 22 | 2 | 100* | -3 | x
S=c1[nH]nc(-c2ccccc2)n1/N=C/C=C/c1ccco1 | 1 | 13 | 4 | 97* | -1 | 6
C[C@H]1CN([C@@H](C)CO)C(=O)c2cccc(NC(=O)c3cnccn3)c2O[C@H]1CN(C)CC1CCCCC1 | x | 4 | x | x | x | x
CCC(=O)N1CCc2cc(S(=O)(=O)NC(Cc3ccccc3)C(=O)NC3CCCC3)ccc21 (stereo unspecified) | -8 | x | -2 | 19 | 0 | 19
CCN(CC)CCn1c2ccccc2c2nc3ccccc3nc21 | -10 | 0 | -1 | -25 | 129* | 14
SMILES | Mot1-301 SUMO | CASP6 VEID inh | CDK5 inh | ALR inh | N-glyco inh | NSD2 HMT inh
O=C(C1CC1)N1CCN(c2ccc(O)cc2)CC1 | 19 | -5 | 1 | 99* | 0 | 35
COc1ccc(S(=O)(=O)N2CC[C@@H]3[C@H](CO)Nc4ccc(C#Cc5cccnc5)cc4[C@@H]32)cc1 | x | 2 | x | x | x | x
Nc1cccc(-c2nc3ccc(N)cc3s2)c1 | 62 | x | 3 | 99* | -6 | -4
O=C(NCC(c1ccco1)N1CCc2ccccc21)c1ccccc1F (stereo unspecified) | 13 | 0 | -3 | 98* | -1 | 3
CCC(C)(C)n1nnnc1C(c1ccc2ncccc2c1)N1CCN(c2ccc(O)cc2)CC1 (stereo unspecified) | -8 | 0 | 2 | 100* | -1 | 29
Cc1noc(C)c1NC(=O)N(C)C[C@@H]1Oc2c(NC(=O)c3cnccn3)cccc2C(=O)N([C@H](C)CO)C[C@@H]1C | x | 0 | x | x | x | x
CC(=O)OCCNc1cc(Sc2nc3ccccc3[nH]2)c2nonc2c1[N+](=O)[O-] | 10 | x | 0 | 96* | -2 | 1
Cc1ccc(NC(=O)COC(=O)CSC(=S)N2CCOCC2)cc1 | x | 5 | -3 | 98* | 0 | -7
O=C(Cc1cccnc1)N1CC(=O)N2[C@H](C1)[C@@H](c1ccc(/C=C/c3ccccc3)cc1)[C@@H]2CO | x | 3 | x | x | x | x
Cc1ccc(-c2csc(NC(=O)CN3CCOCC3)n2)cc1 | -1 | -1 | -1 | -3 | 11 | -1
CC(C)c1ccc2c(c1)CC[C@H]1[C@](C)(CN)CCC[C@]21C | x | 0 | -1 | x | -6 | x
COCCN(C(=O)COC(=O)/C=C/c1ccco1)c1c(N)n(Cc2ccccc2)c(=O)[nH]c1=O | -30 | 43* | -1 | 5 | 0 | 3
COc1ccc(Cc2c(N)nc(N)nc2N)cc1 | 0 | x | 1 | -4 | 0 | 1
COc1cc(/C=N/NC(=O)c2ccc(Cn3cc([N+](=O)[O-])cn3)o2)cc(Br)c1O | 223 | 15 | 0 | 96* | 1 | 4
Cc1noc(C)c1NC(=O)N(C)C[C@H]1OCCCC[C@@H](C)Oc2ccc(NC(=O)c3ccncc3)cc2C(=O)N([C@H](C)CO)C[C@H]1C | x | -2 | x | x | x | x
N#Cc1c(C(F)(F)F)cc(-c2ccc(F)cc2)[nH]c1=O | 10 | 0 | -11 | -1 | 0 | -8
CCCN1[C@@H]2c3ccc(-c4ccccc4F)c(=O)n3C[C@H]1[C@H](CO)[C@H]2C(=O)NCC | x | 6 | x | x | x | x
Cc1cccc(-n2c(C)c(-c3ccccc3)[nH]c2=S)c1 | -10 | -1 | -1 | 82* | 5 | 15
CCOC(=O)CCS(=O)(=O)c1nc(-c2ccccc2)cc(C(F)(F)F)n1 | 101 | x | -1 | 87* | -14 | x
CCCCC(NC(=O)Cc1c(C)c2cc3c4c(oc3c(C)c2oc1=O)CCCC4)C(=O)O (stereo unspecified) | -7 | 4 | 2 | 64 | 1 | 34
C[C@H](CO)N1C[C@H](C)[C@@H](CN(C)S(=O)(=O)c2cn(C)cn2)OCCCC[C@H](C)Oc2ccc(NS(C)(=O)=O)cc2C1=O | x | -3 | x | x | x | x
C/C(=N/N=C/c1ccc(N(C)C)cc1)c1ccccc1 | 2 | -2 | 7 | 66 | -17 | 1
Cc1cccc(Nc2nc(-c3ccc(O)cc3O)cs2)n1 | 14 | 2 | -2 | 97* | -3 | 2
CCNc1ccc(S(=O)(=O)N(C)C)cc1NCC(=O)Nc1ccccc1Cl | 16 | 1 | 3 | 99* | -2 | 2
CC(C)NC(=O)N(C)C[C@H]1OCCCC[C@@H](C)Oc2ccc(NC(=O)NC3CCCCC3)cc2C(=O)N([C@H](C)CO)C[C@@H]1C | x | 0 | x | x | x | x
